# Screening results deposited in PubChem by National Center for Advancing Translational Sciences (NCATS).
# Hits are enriched below; roughly 1.1% of the tested compounds scored in any of these assays.
# IP6K1 inhibitor = inhibitors of human IP6K1; activity change, % (series mostly up to about 58 µM); Q92551; 140,000 tested, 0.81% active; IP6K1 kinase, ADP-Glo luminescence, 2 h; stronger effect = lower value; AID 1645851; in the data active means activity change below about -25%; further: on the % scale 0 is the no-effect control and ±100 the full control effect
# Target sequence (Q92551 whole entry, looked up): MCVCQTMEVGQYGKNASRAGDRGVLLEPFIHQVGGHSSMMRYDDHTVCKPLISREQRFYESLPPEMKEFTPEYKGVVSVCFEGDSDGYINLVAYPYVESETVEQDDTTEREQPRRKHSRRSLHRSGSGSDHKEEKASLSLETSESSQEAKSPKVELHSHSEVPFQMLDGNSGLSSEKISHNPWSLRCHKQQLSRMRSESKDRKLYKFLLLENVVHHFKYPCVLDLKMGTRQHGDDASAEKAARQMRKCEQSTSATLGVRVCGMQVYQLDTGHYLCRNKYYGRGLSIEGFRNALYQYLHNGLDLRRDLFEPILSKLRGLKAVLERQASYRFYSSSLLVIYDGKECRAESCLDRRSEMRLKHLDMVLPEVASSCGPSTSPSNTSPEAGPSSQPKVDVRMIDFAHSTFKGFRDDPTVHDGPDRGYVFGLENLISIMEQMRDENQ
#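 ADP-Glo luminescence measures ADP made by human IP6K1 during a 2 h RT reaction with ATP/IP6 (mix at 1.3 mM/130 uM); top library doses 57.5 and 19.1 uM final.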
# SNCA viab count = cell viability loss counter-screen | HEK-293-SNCA-luc viability, GF-AFC fluorescence, 24 h | Potency, µM (series often up to 57.1 µM), without a hit: at the highest dose activity change, negative = cytotoxicity, usual class: cytotoxic | 150,000 tested, 0.12% active;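 further: potency means the concentration at half of the fitted maximal effect; 0% = DMSO-treated cells and -100% = medium-only wells without cells; nearly all actives have a fitted effect of over 30% in size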
#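 HEK-293-SNCA-luc cells (1500/well) plated 24 h, then exposed 24 h to a dilution series; GF-AFC added 30 min at 37C, fluorescence 405/540 nm; normalised to medium-only and DMSO wells, Hill fit.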
# GPT2 inhibitor = GPT2 alanine aminotransferase inhibition. Q8TD30. Recombinant GPT2, coupled pyruvate oxidase/HRP Amplex Red fluorescence. Potency, µM (doses to about 57.7 µM), inactives show at the top dose activity change, negative = inhibition, usual class: inhibitors. 100,000 tested, 0.25% active; further: potency means the concentration at half of the fitted maximal effect; on the % scale 0 is the no-effect control and ±100 the full control effect; nearly all actives have a fitted effect of over 60% in size
#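 GPT2 10ng/uL, a-KG 250uM, L-Ala 2mM, HEPES pH7.5 + 0.0001% Tween; 30 min RT. Then Amplex mix (PO/HRP/ThPP), 30 min RT dark, fluorescence. AOA 50uM used as positive control.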
# SNCA expr inhib = reduces expression of the alpha-synuclein gene | HEK-293 SNCA-luciferase knock-in, luminescence, 24 h | 140,000 tested, 0.17% active | Potency, µM (highest dose often 57.2 µM), without a hit: top-dose activity change, negative = inhibition, usual class: inhibitors | AID 1671194;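 further: potency means the concentration at half of the fitted maximal effect; plate controls were DMSO cells for no effect and cell-free wells for full effect; nearly all actives have a fitted effect of over 45% in size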
# IP6K1 conf = human IP6K1 inhibition, confirmatory | recombinant IP6K1 kinase, ADP-Glo luminescence, 2 h | shares compounds with IP6K1 inhibitor | Potency, µM (highest dose often 49 µM), for the others: at the top dose activity change, negative = inhibition, actives largely listed as inhibitors | AID 1645852 | 1,200 tested, 13% active; further: potency means the concentration at half of the fitted maximal effect; on the % scale 0 is the no-effect control and ±100 the full control effect; nearly all actives have a fitted effect of over 65% in size
# GPT2 inh cnf = confirmation of human GPT2 inhibitors | shares compounds with GPT2 inhibitor | GPT2 enzyme, coupled Amplex Red pyruvate fluorescence | Potency, µM, actives largely listed as inhibitors | 95 tested, 90% active
# * = called active by the depositor; i = inactive; ? = inconclusive; . = no result given; ! = not active in a repeat; [ ] = another dose, or the depositor's remark. Unless noted, the call rests on the fitted dose curve; in most records, active means well fitted curve in the direction sought with a large enough effect; inconclusive means small, poorly fitted or top-dose-only effect, or another doubt; inactive means no such curve, though single readings can be large; an effect the other way counts as inactive or inconclusive.
SMILES,IP6K1 inhibitor,SNCA viab count,GPT2 inhibitor,SNCA expr inhib,IP6K1 conf,others
Cc1ccc(NC(=O)c2ccc(CN3CC[C@H](N(C)C)C3)c(C(F)(F)F)c2)cc1Nc1nccc(-c2cncnc2)n1,6,21%[23.9 µM],3%[27.3 µM],.,.,
CCc1cccc(NC(=O)c2cc3c(=O)n(Cc4ccccc4)ccc3nc2C)c1,-27*,7%,.,-6%,31%,
C/C(=C\c1ccccc1)CN1CCC2(Cc3ccccc3CNC2=O)C1 (stereo unspecified),-10,-17%,3%,-22%,.,
Cc1ccnc(NS(=O)(=O)c2ccc(NC(=O)Nc3ccc(S(=O)(=O)Nc4nccc(C)n4)cc3)cc2)n1,-18,?,?,0.86µM*,.,
Cc1ccccc1Nc1c(-c2ccc(N3CCOCC3)cc2)nc2ccccn12,-9,-9%,.,?,.,
COc1ccc2oc(=O)cc(CN3CCN(c4ccc(F)cc4)CC3)c2c1,-25*,-8%,.,4%,-21%,
CCOc1ccc(C2c3c(-c4ccccc4O)n[nH]c3C(=O)N2Cc2cccnc2)cc1OC (stereo unspecified),9,-30%,.,-5%,.,
Cc1oncc1C(=O)Nc1ccc(C(F)(F)F)cc1,30,0%,-6%,-22%,2%,
COCCNC(=O)c1ccc2c(=O)n(CCc3ccccc3)c(SCC(=O)CC(=O)OC)nc2c1,-25*,-3%,.,-20%,-10%,
COc1ccc(N2CCN(C(=O)Cn3c(-c4ccc(F)cc4)nc(C)cc3=O)CC2)cc1,-1,2%,i,6%,.,
CC12C(=O)OC(=O)C1(C)C1CCC2O1 (stereo unspecified),.,?,i,3.5µM*,.,
CC(=O)Nc1ccc(NC(=O)c2ccc3c(c2)N(Cc2cccc(Cl)c2)C(=O)c2ccccc2S3=O)cc1 (stereo unspecified),-8,-6%,.,-19%,.,
CN1C[C@@H](NC(=O)Nc2ccccc2)C[C@H]1c1nc(-c2ccc(F)cc2)no1,-10,-14%[87.6 µM],-3%[88.5 µM],-26%[87.6 µM],.,
Cc1ccc2nc(NC(=O)CSc3ncc(C(=O)Nc4ccccc4)c(=O)n3C)sc2c1,-15,-1%,.,26%,.,
O=C(O)C=Cc1ccc(O)c(O)c1,.,-2%,4.3µM*,-4%,.,GPT2 inh cnf=3.4*
CCCCNc1oc(-c2ccc(COc3ccc(OC)cc3)o2)nc1C#N,-31*,11%,.,12%,-1%,
COc1ccc2[nH]c3c(c2c1)CCN(C)C31CCN(C(=O)c2cccnc2)CC1,17,1%[12.5 µM],i,?,.,
COC[C@H]1C[C@@H](NC(=O)c2cccnc2)[C@H](O)[C@@H]1O,-7,1%[87.6 µM],i,-9%[87.6 µM],.,
COc1cc(-c2ccno2)ccc1S(=O)(=O)N1CCN(c2cc(C)ccc2C)CC1,-14,12%,.,-1%,.,
CCOc1ccc2c(n1)CCN(C(=O)Cc1cccc(OC)c1)C2,-26*,3%[12.5 µM],-3%,48%,-23%,
O=c1cc(-c2ccccc2)oc2ccccc12,-30*,22%,?,206%,?,
Cc1c(Cl)ccc2sc(NC(=O)c3ccc(S(=O)(=O)N4CCCc5ccccc54)cc3)nc12,13,?,.,-3%,.,
CC(=O)c1cccc(Nc2nc(-c3cccc(C)c3)nc3ccccc23)c1,-39*,-5%,.,52%,?,
Cc1cccn2c(=O)c(C(=O)NCCc3ccc(Cl)cc3)cnc12,8,-8%,.,67%,.,
Cc1ccc(CN(Cc2ccco2)C(=O)c2oc3c(C)c(C)ccc3c2C)cc1,-29*,1%,.,-6%,?,
SMILES,IP6K1 inhibitor,SNCA viab count,GPT2 inhibitor,SNCA expr inhib,IP6K1 conf,others
COc1ccc(-c2nc3ncccc3[nH]2)cc1,-27*!,-17%[87.6 µM],0%[88.5 µM],-26%[87.6 µM],?,
c1ccc2c(CCNc3ccc(Nc4ccncc4)cc3)c[nH]c2c1,23,-12%,14µM*!,?,.,GPT2 inh cnf=4.9*
CCC(=O)N1CCc2c(sc3ncnc(Nc4ccccc4)c23)C1,-10,-7%,i,4%,.,
Cc1ccccc1NC(=O)c1c(C)oc2ccc(O)c(CN3CCCCCC3)c12,-26*,-10%,.,14%,-9%,
CCc1ccc(CNC(=O)C2CCCCC(=O)N2C)cc1 (stereo unspecified),18,5%,i,0%,.,
C=CCNC(=O)c1cn2c(n1)CN([S+](=O)([O-])c1c(C)noc1C)CC2,16,-2%,-4%,0%,.,
COc1ccc(N(CC(=O)NCc2ccc(C)cc2)S(=O)(=O)c2c(C)[nH]c(=O)[nH]c2=O)cc1,-25*,21%,.,91%,-12%,
O=C(NCCN1CCCCCC1)C1(CCO)CC12CCOCC2 (stereo unspecified),5,14%,?,-13%,.,
CN(C)c1cccc(C(=O)N2CCNc3cnc(Nc4ccc(N5CCOCC5)cc4)nc3C2)c1,-2,3%,2µM*,5%,.,GPT2 inh cnf=1.9*
Cc1noc(C)c1S(=O)(=O)N1CCC(C(=O)N2CCN(c3ccccc3)CC2)CC1,-21,1%,.,-16%,.,
COCCNC(=O)c1ccc2c(=O)n(CCOC)c(SCC(=O)c3c[nH]c4ccccc34)nc2c1,-13,1%,.,?,.,
Cc1ccc(C(C(=O)N2CCC(Cc3noc(C)n3)CC2)N(C)C)cc1 (stereo unspecified),-27*,0%,2%[11.5 µM],19%,3%,
COc1ccccc1-c1nc(C(=O)NCc2cccnc2)n2ccccc12,-10,-9%,i,3%,.,
O=C(Nc1ccc2oc(-c3cccnc3)nc2c1)c1ccccc1F,-30*,14%,.,55%,?,
O=C(/C=C/c1ccc(O)c(O)c1)OCCc1ccccc1,.,-21%,-3%,44%,.,
O=C(Nc1cccc(C(F)(F)F)c1)Nc1cccs1,-33*,-25%,.,-6%,?,
COc1ccc(-c2cc(C(=O)NCc3c(C)cc(C)[nH]c3=O)c3c(c2)N(C(C)C)CCO3)cc1OC,-27*,-14%,i,?,?,
Cc1ccc(-c2cc(C(=O)NCc3cccnc3)c3c(c2)ncn3C)cn1,10,9%[87.6 µM],i,6%[87.6 µM],.,
O=C(CCC[C@H]1NC[C@@H]2C[C@H]1CN(Cc1ccccc1)C2)Nc1ccc(N2CCOCC2)cc1,-22,-6%,7.1µM*,9%,.,GPT2 inh cnf=4.9*
Cc1ccc(C(=O)Nc2ccc(CN3CCN(C)CC3)c(C(F)(F)F)c2)cc1C#Cc1cnc2[nH]ncc2c1,-61*,?,1%,.,7.3µM*,
COc1ccc(CCNC(=O)CS(=O)Cc2nc(-c3ccc(C)cc3)oc2C)c(OC)c1 (stereo unspecified),-26*,-9%,.,-1%,-6%,
